Compounds without any hit were thinned out: in the full panel of roughly 83,000, 20% have a hit.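 In brief: 96-well plates, 48 h treatment, single concentration, percent growth endpoint.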 A number with no mark means an inactive call. Activity calls are given as the source filed them. Rule for the calls: active = growth percent below 10; inactive = the rest.

Our source for the growth values is PubChem BioAssay (NCI).

The test system of the assay is MDA-MB-468 breast. Nature of the assay: NCI-60 one-dose screen, 48 h (100 = growth as untreated, 0 = no growth, -100 = all killed). Particulars: 10 µM unless noted.
Consider `CCCc1cc2c(cc1CN(Cc1cc3c(cc1CCC)OCO3)C(=N)OCC)OCO2`, for which the growth is 60.8%.

For the compound `O=C(O)c1ccccc1Nc1cccc(S(F)(F)(F)(F)F)c1`, the growth was 111%.

Consider `CNC(=O)c1cc(Oc2ccc3c(c2)sc2nc(-c4ccc(N)cc4)cn23)ccn1`, for which the growth was 40.6%.

For `O=C1Nc2c(ccc(Cl)c2Cl)/C1=C/c1ccccn1`, the growth was 50.6%.

Regarding `Cc1nn(-c2ccccc2)c2nc(Cl)c(C=O)c(-c3ccccc3)c12`, the growth is 94.7%.

`Cc1nc2sc(C(=O)Nc3cccc(Cl)c3)c(N)c2cc1C(O)c1ccccc1` (stereo not given): the growth is 15.3%.

As to `O=C(CCN1CCCC1)Nc1ccc2c(NCc3ccc(F)cc3)c3ccccc3nc2c1`, the growth was -46.1% (active).

As for `CC(C)c1ccc2c(c1)CCC1C2CCCC1(C)NCc1ccccc1` (stereo not given), the growth is -44.5% (active).

For the compound `N#Cc1c(N)nc2c(c(-c3ccc(Cl)cc3)nn2-c2ccccc2)c1C#N`, the growth is 90.1% [100 µM].

`c1ccc(C(=NNc2nc3ccccc3o2)c2ccccn2)nc1`: the growth is -27.4% (active).

As for `CC(C)C(=O)c1ccc(Cl)s1`, the growth is 91.6%.

With `CC1CCN(S(=O)(=O)c2ncsc2-c2ccccc2)CC1`, the growth is 94.4%.

For `CCn1cc2c(cc1=O)-c1nc3ccccc3c3ccnc(c13)C2=O`, the growth was 72.3%.

For `CN1CCN(Cc2ccc(NC(=O)c3cncc(C#Cc4cnc5ccc(OC6CCOCC6)nn45)c3)cc2C(F)(F)F)CC1`, the growth is -62.5% (active).

For the compound `Cc1cccc(NC(=O)CSc2nc3ccc([N+](=O)[O-])cc3[nH]2)c1`, the growth is 48.6%.

`c1ccc(-c2n[nH]c(-c3ccccn3)n2)nc1`: the growth is 100%.

For `CC1(C)CC2(C)OC2C2(C1)N=NC(=Nc1ccccc1)O2` (stereo not given), the growth is -15.6% (active).

Consider `Cc1ccc(C(=O)CSc2nc(-c3ccc(Br)cc3)c(C#N)c(=O)[nH]2)cc1`, for which the growth is 92.2%.

Consider `COc1ccc(/C=N/NC(=O)COCC(=O)N/N=C/c2ccc(OC)cc2)cc1`, for which the growth was 100%.

As for `CC1(C)[C@H](O)CC[C@]2(C)[C@@H]1CC[C@@]13C[C@@H](CC[C@H]12)[C@@](O)(CO)C3`, the growth is 106%.

As to `COc1ccc(/C=C(\C#N)c2cc3ccccc3n2C(C)=O)cc1`, the growth was 58.8%.

For `O=C(/C=C/c1ccc(C(F)(F)F)cc1)c1ccc(Nc2nc(NCCO)nc(NCCO)n2)cc1`, the growth was 19.9%.

Take `N#Cc1c(-c2ccccc2)c(C#N)c2c(C#N)c(N)nn2c1N`: the growth is 25.9%.

`O=C1NC(=O)C(=Cc2cc(-c3ccc(Cl)cc3)n(-c3ccccc3)n2)C(=O)N1`: the growth is 87.3%.

For `CNC(=O)c1cnc(C)nc1-c1cc(C(C)(C)C)c(O)c(C(C)(C)C)c1`, the growth was 97.4%.

In the case of `O=C1c2ccccc2NC(c2cn(-c3ccccc3)nc2-c2cccnc2)N1Cc1ccccc1` (stereo not given), the growth is 102%.

As for `CCCN=C(N)c1ccc(NC(=O)c2ccc(C(=O)Nc3ccc(C(N)=NCCC)cc3)cc2)cc1`, the growth was 67.1%.

As for `Cc1cc(C(O)CN(C)C)cc2c1ccc1cc(C(C)C)ccc12` (stereo not given), the growth is -88.6% (active).

With `N/C(=N\OC(=O)CSc1nc2ccccc2s1)c1ccc2ccccc2c1`, the growth is 102%.

For the compound `CCCCN(CCCC)C(=N)c1ccnc2ccccc12`, the growth was 117%.

With `CCN1CCN(CC(=O)Nc2nc3ccc(NCc4ccc(Br)cc4)cc3s2)CC1`, the growth was 61.1%.

Turning to `c1ccc2[nH]c(-c3ccc(Nc4nc(N5CCCCC5)nc(N5CCOCC5)n4)cc3)nc2c1`, the growth is -3.66% (active).

For the compound `O=S(=O)(Nc1ccc(Cl)c(F)c1)c1ccc(-c2cnc(C3CC3)o2)cc1`, the growth was -25.4% (active).

On to `CC(C)C[C@H](NC(=O)Cn1cccc(CNC(=O)c2ccccc2)c1=O)B(O)O`, for which the growth is -19.5% (active).

On to `COc1cccc(N2CCN(C3=C(Cl)C(=O)c4ncccc4C3=O)CC2)c1`, for which the growth was -63.6% (active).

On to `NNC(=O)Cc1ccccc1`, for which the growth is 92.3%.

As for `CC(=O)OCC1O[C@@H](OC(C)=O)[C@@H](NC(=O)NS(=O)(=O)c2ccccc2)C(OC(C)=O)[C@@H]1OC(C)=O` (stereo not given in full), the growth was 107%.

For the compound `O=C1OC2(c3ccccc31)c1ccccc1-c1ccccc12`, the growth was 40.2%.

As to `C#CCNC(=O)[C@]1(C)CC[C@]2(C)CC[C@@H]3C(=CC[C@H]4[C@@]3(C)CC[C@H]3C(C)(C)C(=O)CC[C@]43C)[C@@H]2C1`, the growth was 104%.

With `C#Cc1ccccc1NC(=O)c1sc2nc3c(cc2c1N)CCCCCC3`, the growth was 73.5%.
